34 compounds from PubChem BioAssay (EPA / NIEHS) can be followed below.

Records with an inconclusive call do not appear. Calls of active or inactive are those of the source. Rule for the calls: active = hit-call score of the fitted dose curve at least 0.9, where 1 is the maximum; inconclusive = response in the unintended direction; inactive = score below 0.9.

This assay can be described thus: ACEA_AR_agonist_AUC_viability: ACEA Biosciences xCELLigence Real-Time Cell Analysis on Androgen Receptor Agonism for Viability (AID 2283775).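 For AC50: viability read 80 hours after compound addition.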 The method, boiled down:
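Viability endpoint from xCELLigence impedance in 22Rv1 prostate cells at 80 h. Eight-point series, 100 uM maximum final.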
Turning to `NC(=O)N=NC(N)=O`, the outcome was inactive.

As to `CCCCCCCCO[C@@H]1O[C@H](CO)[C@@H](O)[C@H](O)[C@H]1O`, the outcome was inactive.

For `O=C(OCC1CCC2OC2C1)C1CCC2OC2C1` (centres undefined), the AC50 is 9.05 µM (active).

Regarding `O=C1C(N(CO)C(=O)NCO)N(CO)C(=O)N1CO` (centres undefined), the compound was classed as inactive.

On to `O=C(O)CCCC[C@@H]1SC[C@@H]2NC(=O)N[C@@H]21`, for which the outcome was inactive.

For `CCCCCCCOC(=O)CCC`, the compound was classed as inactive.

For `CNC(=S)NN`, the compound was classed as inactive.

Regarding `Cc1cc(C)c(C(=O)O)c(C)c1`, the result was inactive.

In the case of `OC1CCCCCCCCCCC1`, the compound was classed as inactive.

As for `CC(C)c1ccc2c(C(C)C)cc(C(C)C)c(S(=O)(=O)O)c2c1`, the outcome was inactive.

For the compound `O=C(C(Cl)Cl)N1CCOC12CCCCC2`, the concentration at half-maximal activity (AC50) was 9.81 µM (active).

For the compound `CC1=NN(c2cc(S(=O)(=O)O)ccc2Cl)C(=O)C1N=Nc1ccccc1` (centres undefined), the call was inactive.

On to `CCCCCCCC/C=C\CCCCCCCC(=O)O`, for which the result was inactive.

As for `C=C1C2CCC(C2)C1(C)C` (centres undefined), the result was inactive.

`CC(C)=CCC[C@H](C)CCO`: the result was inactive.

Take `CCCc1ccc(OC)cc1`: the compound was called inactive.

With `CCOC(=O)CC`, the outcome was inactive.

Turning to `CC1=CC[C@H]2C[C@@H]1C2(C)C`, the compound was classed as inactive.

In the case of `CCCCCCCC/C=C\CCCCCCCC(=O)OCCO`, the result was inactive.

Turning to `CC(C)(C)c1ccc(OC(=O)c2ccccc2O)cc1`, the half-maximal activity concentration (AC50) is 0.106 µM (active).

Turning to `O=C(c1ccccc1)C1CCC1`, the compound was classed as inactive.

As for `CCCCOCCOC(=O)COc1nc(Cl)c(Cl)cc1Cl`, the result was inactive.

For the compound `CC(=O)OC(C)C`, the call was inactive.

Take `C=C[Si](C)(C)O[Si](C)(C)C=C`: the result was inactive.

On to `O=c1cc(-c2ccccc2)oc2ccccc12`, for which the outcome was inactive.

On to `CCCCC(CC)CCC(CC(C)C)OS(=O)(=O)O` (centres undefined), for which the concentration at half-maximal activity (AC50) was 4.29 µM (active).

For `CCCCCCC1(C)CCC(=O)O1` (centres undefined), the concentration at half-maximal activity (AC50) is 1.1 µM (active).

In the case of `NC(=O)c1ccccc1O`, the call was inactive.

Regarding `OC1CCCC1`, the result was inactive.

Turning to `CCO[Si](C)(OCC)OCC`, the call was inactive.

Turning to `C=CC(=O)NC(C)(C)CS(=O)(=O)O`, the compound was classed as inactive.

For `c1c[nH]cn1`, the compound was classed as inactive.

For the compound `Cc1ccc(C(C)(C)C)cc1`, the outcome was inactive.

On to `CC=C1CC2C=CC1C2` (centres undefined), for which the compound was classed as inactive.

What is called AC50 is the concentration giving half of the maximal activity seen.
